# The supplement of paper PMC10681739
# Target: T1, ETS1 (UniProt P14921)
# T1 sequence: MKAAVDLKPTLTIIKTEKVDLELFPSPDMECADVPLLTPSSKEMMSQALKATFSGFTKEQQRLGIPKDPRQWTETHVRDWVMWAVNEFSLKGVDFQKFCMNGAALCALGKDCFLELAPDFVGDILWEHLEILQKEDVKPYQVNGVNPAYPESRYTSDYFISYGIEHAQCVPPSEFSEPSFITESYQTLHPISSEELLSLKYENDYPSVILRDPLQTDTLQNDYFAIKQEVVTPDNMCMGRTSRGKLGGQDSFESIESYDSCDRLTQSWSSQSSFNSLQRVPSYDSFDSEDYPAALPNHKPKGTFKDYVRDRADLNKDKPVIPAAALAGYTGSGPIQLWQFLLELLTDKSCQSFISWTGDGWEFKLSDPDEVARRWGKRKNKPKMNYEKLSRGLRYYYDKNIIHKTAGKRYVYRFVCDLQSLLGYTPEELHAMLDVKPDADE
# Test: TF binding intensity (PBM fluorescence), negative control probe (arbitrary fluorescence units); higher = stronger binding
# Description: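 gcPBM negative-control 36-bp genomic probes lacking TF binding sites. Each was incubated with recombinant human ETS1 or RUNX1 alone and detected by antibody fluorescence. Values are medians over replicate spots (4 spots for the ETS1-RUNX1 arrays, 3 for the ETS1-ETS1 array). The probes sit in constant array flanks that are not printed.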
row,Sequence,TF binding intensity
1,TCCTGTAAGGACATTTTGTGCCTTCTCCCATGATGA (protein concentration 10 nM),97.8
2,CATTAGTAAACCCTTACCACACCCAAACAACAAAAG (protein concentration 1 nM),541
3,TTGGGACCAATTTGACCCACAAACCCTGAAAAAGAG (protein concentration 1 nM),497
4,CAGGCAGCATCTGGGGGTGTGTGGGTTTGGCAAGCT (protein concentration 10 nM),134
5,TTGAAATGCATTCTCTGTGGGCATATGAAGTAGATT (protein concentration 1 nM),410
6,ATAAAACACAGTGTACAGTGACCTTTTAATCACAAC (protein concentration 10 nM),132
7,GGGCCGCGCCGAGGGGACCACGGGACGCCCTCCTTC (protein concentration 10 nM),102
8,CTCGCGGCGCACTCCCAGAGGCTGGGGGGCCGGGGC (protein concentration 10 nM),183
9,CCGCACGCGGGCGCGGGCCAGCTGCAGATGGAGAAC (protein concentration 10 nM),136
10,CATATAACTGGTAGAACATCAGGTGTGGGTGGATCA (protein concentration 10 nM),111
11,CTCAGTGCCTGCCTCAGATGTTTAAGTCTGAACATT (protein concentration 10 nM),110
12,TAAATCAAAAGATGACCAAGCTGGAGAGAAAAGTGA (protein concentration 10 nM),129
13,TCCTTTTGCTATACAGACCCCAGAACTCCTGAATGG (protein concentration 10 nM),119
14,GTTTCTTATAAGCAGAAACACTAACAAAGGACAGCG (protein concentration 10 nM),146
15,TCCTCAGGGACGTGTGAGAACCTGGCTAGGCAAGAG (protein concentration 10 nM),135
16,GTCAAAGGCTCTGCAGAGTCAAGTAGCCTCCCACTT (protein concentration 10 nM),112
17,GTGTGTGAGCGTGTACCCACAATGTGTAACTTAATT (protein concentration 1 nM),484
18,AAAACTAAAAGTAGAACCACCATATGATCCAGTAAT (protein concentration 1 nM),504
19,CCCACTGTAATAGGCAGATACTGATGAAGTCCTGCA (protein concentration 10 nM),147
20,ATAAGCCAATTTTTTTTACATTTATGAAATGAGAGA (protein concentration 10 nM),105
21,CCTGTTTGAAAGAGAAAGAGGGCAGAGTGTGACATG (protein concentration 10 nM),160
22,GTTTTGCAACTCTTATTCCAAGTGGACACCCAGAAA (protein concentration 10 nM),140
23,TTTCTTCACACCACAAGCAGAGAGCAGCGAGAGAGA (protein concentration 10 nM),136
24,CCTTTGTTAGTGATTTGTGGTAGCTAATGTCGTAAT (protein concentration 1 nM),548
25,AGTTATTCTAGCTCAAACCAAGTTATTTTTCACTTT (protein concentration 10 nM),108
